TDP1 inh = qHTS Assay for Inhibitors of Tyrosyl-DNA Phosphodiesterase (TDP1); recombinant TDP1, AlphaScreen DNA substrate cleavage; Potency, µM (titrated, usually from 130 µM), usual class: inhibitors; 350,000 tested, 0.28% active; AID 485290, 2010; further: nearly all actives have a fitted effect of over 40% in size
Target sequence (Q9NUW8 whole entry, looked up): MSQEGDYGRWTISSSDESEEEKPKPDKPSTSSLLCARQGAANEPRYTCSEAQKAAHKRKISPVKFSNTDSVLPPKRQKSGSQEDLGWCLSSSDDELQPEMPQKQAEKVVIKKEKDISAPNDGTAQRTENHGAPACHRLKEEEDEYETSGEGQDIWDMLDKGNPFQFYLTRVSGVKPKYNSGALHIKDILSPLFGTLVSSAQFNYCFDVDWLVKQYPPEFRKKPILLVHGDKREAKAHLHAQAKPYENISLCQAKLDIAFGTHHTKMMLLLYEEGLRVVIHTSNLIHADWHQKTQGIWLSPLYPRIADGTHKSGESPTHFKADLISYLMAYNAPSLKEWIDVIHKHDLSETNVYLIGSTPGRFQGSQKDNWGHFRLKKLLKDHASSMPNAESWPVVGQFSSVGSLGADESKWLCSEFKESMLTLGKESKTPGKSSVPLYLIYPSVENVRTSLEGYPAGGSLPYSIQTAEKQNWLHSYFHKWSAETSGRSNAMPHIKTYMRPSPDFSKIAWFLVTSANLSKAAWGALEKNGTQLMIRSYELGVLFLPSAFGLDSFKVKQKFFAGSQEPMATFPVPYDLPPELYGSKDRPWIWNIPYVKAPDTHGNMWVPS
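Tdp1 1 nM final; 15 min RT w/ cpd; substrate 15 nM, 5 min; beads 10 ug/ml, 10 min; AlphaScreen read. Neg ctrl: no enzyme.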
PLK1 PBD block = qHTS for Inhibitors of PLK1-PDB (polo-like kinase 1 - polo-box domain): Primary Screen; 360,000 tested, 2.8% active; Potency, µM, most hits filed as inhibitors; Serine/threonine-protein kinase PLK1 (Homo sapiens), P53350; AID 720504, 2013; Plk1 PBD binding of FITC phosphopeptide, fluorescence polarization; further: series mostly up to about 57 µM; nearly all actives have a fitted effect of over 65% in size
DT40 TDP1 CPT = qHTS for Inhibitors of human tyrosyl-DNA phosphodiesterase 1 (TDP1): qHTS in cells in presence of CPT; chicken DT40 Tdp1-/-;hTDP1 cells + 20 nM CPT, ATP luminescence, 48 h; Potency, µM (highest dose often 46.2 µM), actives largely listed as inhibitors; 420,000 tested, 12% active; AID 686979, 2013; further: nearly all actives have a fitted effect of over 55% in size
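Chicken DT40 Tdp1-/- cells stably complemented with human TDP1 were seeded at 400 cells/well in medium containing 20 nM camptothecin, exposed to pin-transferred compounds, and grown at 37 °C for at least 48 hr. Viability was read as ATP luminescence.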
KAT2A inh = qHTS Assay for Inhibitors of GCN5L2 | Histone acetyltransferase KAT2A (Homo sapiens), Q92830 | GCN5L2 HAT assay, ThioGlo1 CoA-SH fluorescence | Potency, µM (top dose mostly 58.9 µM), most hits filed as inhibitors | 390,000 tested, 0.21% active | AID 504327, 2011
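qHTS, 1536-well. 20nM enzyme, pH 7.5 HEPES/EDTA/Tween-20 buffer; 15 min compound preinc., RT. Start: 75uM H3(1-25), 70uM AcCoA, 50uM ThioGlo1. Read Ex340/Em540 at t=0 (autofluorescence flag) and t=20 min.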
TDP1 cell noCPT = qHTS for Inhibitors of human tyrosyl-DNA phosphodiesterase 1 (TDP1): qHTS in cells in absence of CPT | DT40 Tdp1-/- hTDP1 cells, no CPT, ATP luminescence, 48 h | Potency, µM (top dose mostly 46.2 µM), usual class: inhibitors | 420,000 tested, 15% active; further: nearly all actives have a fitted effect of over 55% in size
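Seeded 400 DT40-hTDP1 cells/well (vehicle DMSO, no 20 nM CPT); pinned compounds; ≥48 hr at 37 °C; CellTiter-Glo luminescence as viability measure.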
VDR inhibitor = Inhibitors of the vitamin D receptor (VDR): qHTS | Vitamin D3 receptor (Homo sapiens), P11473 | AID 504847, 2011 | Potency, µM, actives largely listed as inhibitors | 400,000 tested, 0.93% active | VDR-SRC2-3 peptide fluorescence polarization, 2 h
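Signal is fluorescence polarization, reporting how far test compounds block the interaction of VDR with the SRC2-3 coregulator peptide after a 2 h room-temperature incubation.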
Of the large screens only hits and unclear results are named; the others gave an inactive call. Most compounds without a hit are left out; they make up all but 18% or so of the library. The call rests on the fitted dose curve; in most records, active means well fitted curve in the direction sought with a large enough effect; inconclusive means small, poorly fitted or top-dose-only effect, or another doubt; inactive means no such curve, though single readings can be large; an effect the other way counts as inactive or inconclusive.

O=C(N[C@@H]1CCC(=O)N(CC[C@H](Oc2ccccc2)c2ccccc2)CC1)OCc1ccccc1	DT40 TDP1 CPT 14.6µM, TDP1 cell noCPT inconclusive, VDR inhibitor inconclusive (no result: TDP1 inh)
COc1ccc(NC(=S)N/C(=N/S(=O)(=O)c2ccc(C)cc2)c2ccccc2)cc1	none
COc1c(Cl)cc(-c2noc(C)c2C(=O)NCc2ccccc2)cc1Cl	PLK1 PBD block 30µM
Cn1cc(P(=S)(N2CCOCC2)N2CCOCC2)cc1P(=O)(N1CCOCC1)N1CCOCC1	PLK1 PBD block 13µM, VDR inhibitor inconclusive
COc1cc(CC(=O)Nc2nc(C)cs2)cc(OC)c1OC	DT40 TDP1 CPT 12µM, TDP1 cell noCPT 21µM
COc1cccc(NC(=O)c2cn(C3CCCCC3)c(=O)c3c2c2ccccc2n3C)c1	TDP1 cell noCPT inconclusive (no result: PLK1 PBD block)
COc1cc(OC)c2c(-c3cccc(-c4ccc(C(C)=O)cc4)c3)cc(=O)oc2c1	DT40 TDP1 CPT 1.2µM, TDP1 cell noCPT 0.92µM
Cc1cc(NS(=O)(=O)c2ccc(NC(=O)CSc3nc4sc(C(=O)O)c(C)c4c(=O)[nH]3)cc2)no1	PLK1 PBD block 27µM
CC1CCCCC1NC(=O)COC(=O)c1c2c(nc3ccccc13)/C(=C/c1ccco1)CC2 (stereo not given)	PLK1 PBD block 10.6µM, DT40 TDP1 CPT 16.4µM, KAT2A inh inconclusive, TDP1 cell noCPT 14.6µM
CCOc1ccccc1-c1noc(CSc2nnc(-c3ccccc3)n2-c2ccc(F)cc2)n1	DT40 TDP1 CPT 12µM, TDP1 cell noCPT 13µM (no result: PLK1 PBD block)
C[C@@H](CSc1ccccc1)CN1CC[C@H](NC(=O)OCc2ccccc2)CCC1=O	DT40 TDP1 CPT inconclusive, TDP1 cell noCPT 10µM (no result: TDP1 inh)
O=C(NCc1ccco1)C1CC(=O)N(c2ccc(O)cc2)C1 (stereo not given)	PLK1 PBD block 3.4µM, DT40 TDP1 CPT 21µM, TDP1 cell noCPT 26µM
CCOCCCNC(=O)Cn1cnc2c(cnn2-c2ccc(OC)cc2)c1=O	PLK1 PBD block 27µM, DT40 TDP1 CPT inconclusive (no result: TDP1 inh)
O=C(Cc1cccc(NC(=O)C2CCCN(C(=O)CCc3ccccc3)C2)c1)Nc1cccc(C(=O)N2CCCC2)c1 (stereo not given)	DT40 TDP1 CPT 18µM, TDP1 cell noCPT 23µM
COc1ccccc1OCC(=O)N/N=C(\C)c1ccc2ccccc2c1	DT40 TDP1 CPT inconclusive, TDP1 cell noCPT inconclusive (no result: TDP1 inh, KAT2A inh, VDR inhibitor)
NNC(=O)c1cc(S(=O)(=O)N2CCOCC2)c[nH]1	none
CN(C)C=O	none (no result: PLK1 PBD block, DT40 TDP1 CPT, KAT2A inh, TDP1 cell noCPT, VDR inhibitor)
Cc1sc2nc(C(C)Nc3ccccc3N3CCOCC3)[nH]c(=O)c2c1C (stereo not given)	DT40 TDP1 CPT inconclusive, TDP1 cell noCPT 15µM
Cc1nn2c(NCc3ccccn3)cc(C(C)(C)C)nc2c1-c1ccccc1	DT40 TDP1 CPT inconclusive, TDP1 cell noCPT inconclusive (no result: TDP1 inh)
Clc1cccc(CNc2cc(-c3ccccc3)nc3nncn23)c1	DT40 TDP1 CPT 15µM, TDP1 cell noCPT 15µM (no result: PLK1 PBD block)
O=C(CCCCCn1c(=O)c2sccc2n(CC(=O)Nc2ccccc2F)c1=O)NCc1ccc2c(c1)OCO2	DT40 TDP1 CPT inconclusive (no result: PLK1 PBD block)
COc1cc(Cn2nnc3ccccc32)cc(Br)c1O	none (no result: TDP1 inh)
C=CCOC(=O)C1=C(C)NC(=O)NC1c1cc2c(cc1Br)OCO2 (stereo not given)	none
COCCCNC(=O)CSc1nc2c(sc3ccccc32)c(=O)n1CCc1ccc(OC)c(OC)c1	DT40 TDP1 CPT inconclusive, TDP1 cell noCPT 5.2µM (no result: PLK1 PBD block)
CCOc1ccccc1CNC(=O)c1cnc2sc(N(CC)CC)nn2c1=O	DT40 TDP1 CPT inconclusive, TDP1 cell noCPT inconclusive (no result: PLK1 PBD block)
Cc1ccc(NC(=O)Nc2cc(C(F)(F)F)c[nH]c2=O)cc1	none
